These results are taken from PubChem BioAssay.

Assay [1] deals with Plasmodium falciparum Sir2 (PF13_0152, Sir2A). Put plainly: Plasmodium falciparum Sir2A binding compounds – biochemical, small-molecule microarray, 635 nm fluorescence, primary screen (AID 1098).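 Note: score merges spot fluorescence intensity with its signal-to-noise ratio.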 As to conditions: fluorescence 635 nm, higher = more signal.
Assay [2] can be described thus: probe aDKK1 binding to arrayed compounds – biochemical, biotinylated probe, 635/667 nm fluorescence, primary screen (AID 1099).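 Note: score merges 667nm spot fluorescence with signal to noise across triplicate slides; reference of the scale not given here.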 As to conditions: small-molecule microarray, higher = more signal.
A short description of assay [3]: probe aCHRDL2 binding to arrayed compounds – biochemical, biotinylated probe, 635/667 nm fluorescence, primary screen (AID 1100). As to conditions: small-molecule microarray, higher = more signal.
Assay [4] can be described thus: change in splice reporter luminescence, either direction, cell-based, HEK293, spliceosome inhibition project, primary screen (AID 1101).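 Note: HEK293 cells carrying a splicing-competent luciferase reporter gene; test concentration not given here.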 As to conditions: HEK293 splicing luciferase reporter, 24 h, higher = more signal, called active from +8 up or from −8 down. (In general: A reporter such as luciferase makes a cellular process visible.)
The target in assay [5] is Fibroblast growth factor 10 (Homo sapiens) (UniProt O15520). Put plainly: compounds binding fibroblast growth factor 10 – biochemical, small-molecule microarray, 635 nm fluorescence, primary screen (AID 1102). As to conditions: FGF10 binding, fluorescence 635 nm, higher = more signal.
The test system of assay [6] is glycogen synthase kinase-3 (GSK3A per assay name; protocol says GSK3B). Put plainly: compounds binding glycogen synthase kinase-3 – biochemical, small-molecule microarray, 635 nm fluorescence, GSK3A, primary screen (AID 1103). Note: the record names both GSK3A and GSK3B. As to conditions: fluorescence 635 nm, higher = more signal.
Assay [7] has as its target Epidermal growth factor receptor (Homo sapiens) (UniProt P00533). The experiment in a line: compounds binding epidermal growth factor receptor – biochemical, small-molecule microarray, 635 nm fluorescence, primary screen (AID 1104).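 Note: score merges 667 nm emission intensity with spot signal to noise over triplicate slides.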 As to conditions: EGFR binding, higher = more signal.
Assay [8] has as its target Follistatin-related protein 3 (Homo sapiens) (UniProt O95633). Put plainly: compounds binding follistatin-related protein 3 – biochemical, small-molecule microarray, 635 nm fluorescence, primary screen (AID 1105).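 Note: score merges emission near 667 nm and signal to noise per printed spot across three slides.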 As to conditions: FSTL3 binding, higher = more signal.
The target of assay [9] is Dickkopf-related protein 1 (Homo sapiens) (UniProt O94907). The experiment in a line: small molecules binding DKK1 protein – biochemical, small-molecule microarray, 635 nm fluorescence scan, primary screen (AID 1106).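 Note: score merges emission near 667 nm with signal to noise over three replicate slides.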 As to conditions: higher = more signal.
The test system of assay [10] is Inhibin beta A chain (activin A). The experiment in a line: small molecules binding activin A – biochemical, small-molecule microarray, 635 nm fluorescence scan, primary screen (AID 1107).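 Note: mouse activin A protein probed at 4.33 µg/mL on printed slides; score merges bound-protein fluorescence near 667 nm with spot signal-to-noise.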 As to conditions: INHBA, higher = more signal.

The source made the active and inactive calls.

Chain of Dickkopf-related protein 1 (Homo sapiens) (O94907 whole entry, looked up): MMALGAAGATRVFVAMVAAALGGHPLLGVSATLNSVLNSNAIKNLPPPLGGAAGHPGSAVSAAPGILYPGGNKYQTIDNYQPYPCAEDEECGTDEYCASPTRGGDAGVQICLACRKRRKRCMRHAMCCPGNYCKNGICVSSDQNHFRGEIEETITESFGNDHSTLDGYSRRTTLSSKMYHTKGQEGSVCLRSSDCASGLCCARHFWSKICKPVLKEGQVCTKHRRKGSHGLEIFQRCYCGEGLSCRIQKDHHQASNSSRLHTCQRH
Chain of Fibroblast growth factor 10 (Homo sapiens) (O15520 whole entry, looked up): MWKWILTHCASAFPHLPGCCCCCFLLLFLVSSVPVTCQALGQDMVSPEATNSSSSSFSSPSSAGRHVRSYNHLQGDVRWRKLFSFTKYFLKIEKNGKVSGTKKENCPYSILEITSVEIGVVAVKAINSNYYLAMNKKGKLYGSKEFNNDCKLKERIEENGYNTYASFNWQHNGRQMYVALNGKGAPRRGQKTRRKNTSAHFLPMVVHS
Chain of Epidermal growth factor receptor (Homo sapiens) (P00533 whole entry, looked up): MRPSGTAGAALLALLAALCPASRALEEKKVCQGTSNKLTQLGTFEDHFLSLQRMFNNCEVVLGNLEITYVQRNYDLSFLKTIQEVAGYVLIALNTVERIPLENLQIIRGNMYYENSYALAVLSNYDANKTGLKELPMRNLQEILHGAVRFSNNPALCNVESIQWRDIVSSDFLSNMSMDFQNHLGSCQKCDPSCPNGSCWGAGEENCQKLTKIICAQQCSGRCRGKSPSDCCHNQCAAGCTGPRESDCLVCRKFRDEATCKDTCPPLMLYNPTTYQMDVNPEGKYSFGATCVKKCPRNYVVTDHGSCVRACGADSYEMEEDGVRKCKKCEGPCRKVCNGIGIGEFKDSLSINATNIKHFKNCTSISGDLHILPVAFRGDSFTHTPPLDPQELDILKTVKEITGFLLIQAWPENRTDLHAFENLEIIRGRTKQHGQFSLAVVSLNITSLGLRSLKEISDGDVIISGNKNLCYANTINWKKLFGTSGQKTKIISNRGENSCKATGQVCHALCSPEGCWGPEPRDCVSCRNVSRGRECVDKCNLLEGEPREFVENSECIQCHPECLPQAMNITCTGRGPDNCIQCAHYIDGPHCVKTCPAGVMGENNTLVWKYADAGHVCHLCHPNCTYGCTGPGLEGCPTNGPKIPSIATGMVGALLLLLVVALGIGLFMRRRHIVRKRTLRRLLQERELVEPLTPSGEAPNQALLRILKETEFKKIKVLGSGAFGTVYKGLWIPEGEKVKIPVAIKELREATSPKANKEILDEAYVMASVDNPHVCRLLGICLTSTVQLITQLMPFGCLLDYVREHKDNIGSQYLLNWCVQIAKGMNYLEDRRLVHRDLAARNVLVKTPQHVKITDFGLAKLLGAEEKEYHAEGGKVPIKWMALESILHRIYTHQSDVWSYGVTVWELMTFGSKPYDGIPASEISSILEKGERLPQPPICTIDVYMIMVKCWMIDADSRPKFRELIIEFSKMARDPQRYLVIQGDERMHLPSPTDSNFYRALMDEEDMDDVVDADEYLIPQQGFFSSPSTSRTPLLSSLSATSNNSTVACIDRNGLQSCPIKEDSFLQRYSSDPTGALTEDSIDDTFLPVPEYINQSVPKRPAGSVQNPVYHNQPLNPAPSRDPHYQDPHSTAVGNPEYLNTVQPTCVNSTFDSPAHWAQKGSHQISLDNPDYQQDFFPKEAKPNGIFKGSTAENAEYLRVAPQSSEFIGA
Chain of Follistatin-related protein 3 (Homo sapiens) (O95633 whole entry, looked up): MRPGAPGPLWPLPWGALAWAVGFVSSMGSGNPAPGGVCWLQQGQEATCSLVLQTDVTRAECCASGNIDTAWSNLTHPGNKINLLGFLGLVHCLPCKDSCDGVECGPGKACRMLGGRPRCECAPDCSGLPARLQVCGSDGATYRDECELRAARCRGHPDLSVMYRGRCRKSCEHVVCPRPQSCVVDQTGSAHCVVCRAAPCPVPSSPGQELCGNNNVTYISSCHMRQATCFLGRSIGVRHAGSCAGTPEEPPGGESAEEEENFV

As for `COCCOC(=O)N1C(=O)[C@@]2(c3cc(C#CCCO)ccc31)[C@H](C(=O)N1CCc3cc(OC)c(OC)cc3C1)[C@H]1C(=O)O[C@H](c3ccccc3)[C@H](c3ccccc3)N1[C@@H]2c1ccc(O)cc1`, the composite z-score in assay [1] worked out at 1.58; in [2] it was 0.0869; in [3], 0.43; in assay [5], 1.06; in assay [6] it was 1.29; in assay [7], 0.413. The figures for the composite z-score in [8], in [9] and in assay [10] were 0.81, 0.547 and -0.132, respectively. In addition, the z-score in assay [4] was -0.341 (inactive).

For the molecule `COCCCN1C(=O)[C@@]2(c3ccc([N+](=O)[O-])cc3)CC(=O)N(C3CCCCC3)[C@@H]2c2ccc(CO)cc21`, the composite z-score is 0.555 in [1]; -0.24 in assay [2]; -0.319 in [3]; 0.301 in assay [5]; 0.237 in assay [6]; -0.0732 in [7]. Further, the composite z-score in assay [8] was found to be 0.593; in assay [9], 0.3; in assay [10] it was 0.717. For the same molecule, the z-score in assay [4] is -0.237 (inactive).

For `CC(C)(C)OC(=O)CC[C@@]12N=C(c3ccc(OCCCO)cc3)O[C@@H]1c1ccccc1N(CCS(=O)(=O)c1ccccc1)C2=O`, the composite z-score in assay [1] was 0.691; in [2], 0.512; in assay [3] it was 1.03; in [5], -0.122; in assay [6] it was 0.323; in assay [7] it was 0.348. Further, the results for the composite z-score in assay [8], in assay [9] and in assay [10] were 1.12, 0.681 and 1.05, respectively. Further, in assay [4], the z-score is -1.14 (inactive).

In the case of `COc1ccc(CCNC(=O)[C@@]2(Sc3ccc(C)cc3)CC(=O)N(C3CCCCC3)[C@@H]2c2ccc(CO)cc2I)cc1`, the composite z-score in [1] was 1.09; in assay [2], -0.0662; in assay [3] it was 0.44; in assay [5], 0.724; in assay [6], 0.974; in assay [7], 0.0902. Moreover, the results for the composite z-score in assay [8], in [9] and in assay [10] were 1.03, 0.0743 and 0.327, respectively. For the same molecule, the z-score in assay [4] was 0.451 (inactive).

As for `CC(=O)NCCCC[C@@H]1NC(=O)[C@@H]2C[C@H](C(=O)NCCCCCCNC(=O)CS)[C@H](c3cccc(OCCO)c3)N2C1=O`, the composite z-score in assay [1] is 1.76; in [2], -0.0828; in assay [3], 0.466; in assay [5] it was 0.639; in assay [6], 1.12; in [7], 0.37. Also, the composite z-score in assay [8] was 0.325; in [9], 0.791; in assay [10] it was 0.388. Besides, the z-score in assay [4] was -0.289 (inactive).

For the molecule `CCCCCN1CC=CC23O[C@@H]4/C=C\CCCOC(=O)C4[C@H]2C(=O)N(C(CO)C(C)C)[C@@H]3C1=O` (stereo not given in full), the composite z-score in [1] was 1.24; in assay [2], -0.248; in [3] it was -0.0212; in [5] it was 0.0758; in assay [6], -0.949; in assay [7], -0.637. Moreover, the composite z-score is -0.188 in assay [8], -0.148 in assay [9] and 1.05 in assay [10]. Further, the z-score in assay [4] is -0.455 (inactive).

`COc1ccc(CCN2C(=O)[C@@]3(Cc4ccccc42)c2ccccc2C(=O)N(Cc2ccccc2C(F)(F)F)[C@H]3c2ccc(CO)cc2)cc1`: the composite z-score in [1] was 0.516; in assay [2] it was -0.19; in assay [3], -0.537; in [5] it was 0.167; in assay [6] it was 0.441; in assay [7], 0.0283. The composite z-score in assay [8] was 0.425; in [9] it was 0.622; in assay [10] it was 0.717. Besides, the z-score in [4] was -0.856 (inactive).

`C=CCOC(=O)[C@H]1[C@@H]2C(=O)O[C@@H](c3ccccc3)[C@@H](c3ccccc3)N2[C@@H](c2ccc(OCCOC(=O)[C@@H]3C[C@@H]4C(=O)N5CCC[C@H]5C(=O)N4[C@@H]3c3cccc(OCCO)c3)cc2)[C@]12C(=O)Nc1ccccc12`: the composite z-score was 1.19 in assay [1]; -0.0198 in assay [2]; 0.0715 in assay [3]; 1.12 in assay [5]; 1.31 in assay [6]; 0.5 in [7]. Further, the composite z-score in [8] turned out to be 0.895; in assay [9], 0.651; in [10], 0.563. In assay [4], the z-score is -0.978 (inactive).

Consider `COc1ccc(C(=O)Nc2cccc(CN3C(=O)[C@]4(O[C@H](CCO)[C@@H]([Si](C)(C)c5ccc(OC)cc5)[C@@H]4C)c4ccccc43)c2)cc1`, for which the composite z-score in assay [1] was 1.44; in assay [2], 0.541; in [3] it was 0.223; in assay [5] it was 0.691; in [6] it was 0.901; in assay [7] it was 0.0077. The composite z-score in assay [8] came to 0.742; in [9] it was 0.331; in assay [10] it was 1.26. Besides, the z-score in assay [4] was 1.3 (inactive).

Regarding `O=C(NCc1ccccc1)[C@@]1(CCS(=O)(=O)c2ccccc2)N=C(c2ccc(OCCCO)cc2)O[C@H]1c1ccccc1`, the composite z-score in assay [1] was 0.691; in assay [2] it was 0.717; in [3] it was 1.03; in [5] it was 1.28; in assay [6], 1.12; in assay [7] it was -0.304. Also, the composite z-score was 0.866 in [8], -0.393 in assay [9] and 0.525 in assay [10]. The z-score in assay [4] is 0.0308 (inactive).

For the molecule `C=C(CCCC)/C(=C/C[C@@H](OC(C)=O)c1ccccc1OCCO)c1cnc2ccccc2c1`, the composite z-score in assay [1] is 0.561; in [2], 0.149; in [3] it was 0.12; in assay [5], 0.732; in assay [6], 0.21; in assay [7], -0.321. The composite z-score was 0.417 in [8], -0.0491 in assay [9] and 1.33 in assay [10]. The z-score in assay [4] was -0.397 (inactive).

As for `O=C1O[C@H](c2ccccc2)[C@H](c2ccccc2)N2[C@H]1[C@@H](C(=O)O)[C@]1(C(=O)Nc3ccc(C#CC4=CCCCC4)cc31)[C@H]2c1ccccc1OCCO`, the composite z-score in assay [1] was 1.49; in assay [2], -0.738; in assay [3], 0.134; in assay [5], 1.19; in assay [6], 1.32; in assay [7], 0.228. For the same molecule, the composite z-score worked out at 1.23 in assay [8], 0.455 in assay [9] and 1.01 in assay [10]. The z-score in assay [4] was -0.246 (inactive).

With `CCOC(=O)C1=CCC(c2ccccc2)N(S(=O)(=O)CC[Si](C)(C)C)C1` (stereo not given), the composite z-score was -0.285 in assay [1]; -0.264 in assay [2]; -0.534 in assay [3]; -0.887 in [5]; -0.157 in [6]; -0.458 in [7]. In addition, the figures for the composite z-score in assay [8], in [9] and in assay [10] were -0.736, -0.214 and 1.24, respectively. Further, the z-score in [4] is 0.191 (inactive).

For the molecule `[N-]=[N+]=NCc1ccccc1C[C@]1(C(=O)N2CCOCC2)N=C(c2ccc(OCCCO)cc2)O[C@H]1c1ccccc1N=[N+]=[N-]`, the composite z-score in assay [1] was found to be 1; in assay [2], 0.873; in assay [3], 0.93; in [5], 1.31; in [6] it was 1.33; in [7], 0.466. Also, the composite z-score in [8] came to 1.37; in [9], 0.234; in [10], 0.878. Further, the z-score in assay [4] was -0.928 (inactive).

Consider `O=C(NCc1ccccc1)[C@@]1(Cc2ccccc2)N=C(c2ccc(OCCCO)cc2)O[C@H]1c1ccccc1`, for which the composite z-score was 0.652 in assay [1]; 1.15 in assay [2]; 1.23 in [3]; 0.366 in assay [5]; 0.3 in assay [6]; -0.47 in assay [7]. The composite z-score was 0.448 in assay [8], -0.996 in [9] and 0.425 in [10]. Moreover, in assay [4], the z-score is 0.915 (inactive).

On to `COc1ccc([Si](C)(C)[C@H]2[C@H](CCn3cc([C@H](O)c4ccccc4)nn3)O[C@@]3(C(=O)N(Cc4cccc(N5CCOC5=O)c4)c4ccccc43)[C@@H]2C)cc1`, for which the composite z-score is 0.463 in [1]; 0.0739 in assay [2]; -0.313 in [3]; 0.339 in [5]; 0.709 in assay [6]; 0.334 in assay [7]. Besides, the composite z-score in assay [8] was 0.769; in assay [9] it was 0.913; in assay [10] it was 0.464. The z-score in assay [4] is 0.36 (inactive).
